Hits are enriched below; roughly 1.7% of the tested compounds scored in any of these assays.
MIN6 prolif = MIN6 beta-cell proliferation induction. MIN6 cells proliferation, ATPlite luminescence, 48 h; cells starved in 0.2% serum; 100% = growth in 10% serum. proliferation, % at 10 µM. 330,000 tested, 0.29% active;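 active = compounds whose signal lies at least 3.5 SD above the mean of all wells on their plate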
CHT allo act = allosteric activators of human choline transporter CHT | 310,000 tested, 0.49% active | AID 488977 | B-score at 10 µM | CHT-expressing cells, membrane potential dye, choline EC20; stronger effect = higher value; LV-AA mutant CHT in HEK293 cells | Q9GZV3;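 active = initial fluorescence not abnormally high and integrated response B-score, plate-corrected, over 3 SD above library mean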
Target sequence (Q9GZV3 whole entry, looked up): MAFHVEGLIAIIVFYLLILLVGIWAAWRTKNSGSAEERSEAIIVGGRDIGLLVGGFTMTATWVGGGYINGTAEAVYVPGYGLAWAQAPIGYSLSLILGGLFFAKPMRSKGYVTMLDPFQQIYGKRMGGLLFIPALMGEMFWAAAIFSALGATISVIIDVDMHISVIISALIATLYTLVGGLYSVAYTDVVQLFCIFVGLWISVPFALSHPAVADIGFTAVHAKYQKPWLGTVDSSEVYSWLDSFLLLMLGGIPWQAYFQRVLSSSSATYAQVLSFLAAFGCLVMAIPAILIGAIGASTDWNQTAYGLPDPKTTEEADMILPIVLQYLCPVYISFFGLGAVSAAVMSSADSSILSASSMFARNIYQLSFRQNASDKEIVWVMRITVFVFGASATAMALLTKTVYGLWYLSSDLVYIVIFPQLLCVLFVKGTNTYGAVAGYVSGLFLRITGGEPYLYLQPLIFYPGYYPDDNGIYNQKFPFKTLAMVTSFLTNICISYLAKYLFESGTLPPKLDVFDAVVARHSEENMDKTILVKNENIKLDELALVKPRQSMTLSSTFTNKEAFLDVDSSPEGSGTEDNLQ
CHT inh = inhibitors of human choline transporter CHT; CHT-expressing cells, membrane potential dye, choline response; stronger effect = lower value; B-score at 10 µM; 310,000 tested, 0.86% active;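 active = B-score over 3 SD under the library average, and starting fluorescence ratio not unusually high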;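 note: choline stimulus applied at its EC90 after an EC20 pre-addition; B-score computed on integrated fluorescence ratio after choline addition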
TAG inh = triacylglycerol accumulation inhibition; inhibition, % at 12.5 µM; AID 651582; H9c2 cells, Nile Red lipid (TAG) fluorescence; cells loaded with 200 µM oleic acid; 230,000 tested, 0.66% active;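 active = pattern-corrected inhibition of lipid staining of at least 50% with the nuclear-stain viability signal not falling by more than 50%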
CHT activ conf = human CHT activation, confirmatory screen; shares compounds with CHT allo act; CHT-expressing cells, membrane potential dye fluorescence (FDSS); % of choline EC20–EC90 response window; HEK293 expressing CHT LV-AA mutant; choline added at its EC20; activation, % at 10 µM; 2,500 tested, 91% active;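 active = primary screen active, with duplicate mean activation above negative control mean plus 3 SD, cut at about 11% in these data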
HEK293 MP dye = counter-screen for CHT activators: effect in parental HEK293 cells; 2,500 tested, 62% active; shares compounds with CHT allo act; membrane potential dye fluorescence (FDSS); measured after EC20 choline addition; ratio readout change at 10 µM, hits read low;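 active = duplicate-averaged ratio beyond 3 SD from buffer wells, up or down, though filed actives are nearly all decreases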
Numbers stand for hits; 0 = inactive; - = no result given.

SMILES | MIN6 prolif | CHT allo act | CHT inh | TAG inh | CHT activ conf | HEK293 MP dye
CC(C)CN(C(=O)CN1CCc2ccccc21)c1c(N)n(CC(C)C)c(=O)[nH]c1=O | 0 | 0 | 0 | 0 | - | -
Cc1cc(NC(=O)CCC(=O)N(Cc2ccco2)C2(C(=O)NC3CCCC3)CCC(C)CC2)no1 (centres undefined) | 0 | 0 | 0 | - | - | -
CC1(C)COC(c2cc3c(cc2Br)OCO3)OC1 | - | - | - | 0 | - | -
CN(CC(=O)NCCc1ccccc1)Cc1ccco1 | 0 | 0 | 0 | - | - | -
CC(=O)c1cnc(Nc2nc(C)c3ccccc3n2)nc1C | 0 | 0 | 0 | - | 44 | -45
COc1ccc(NC(=O)c2ccccc2[N+](=O)[O-])cc1 | 0 | 0 | 0 | - | - | -
CN(C)C(/C=C/Nc1ccc([N+](=O)[O-])cc1)=C(C#N)C#N | 0 | 7.08 | 0 | - | 29.9 | -54.8
CCOC(=O)c1sc2ncn(/N=C/N(C)C)c(=O)c2c1C | 0 | 0 | 0 | - | - | -
Cc1ccn2c(c1)nc(=O)c1cc(S(=O)(=O)N3CCCCC3)ccc12 | 0 | 0 | 0 | - | 32 | -27
COc1ccc(N)c2c1C(=O)c1ccccc1C2=O | - | 7.4 | 0 | - | 48 | -54
CCOC(=O)NN=C1c2ccccc2-c2ccccc21 | 0 | 0 | 0 | 0 | - | -
O=C(NCc1ccccc1Cl)C1=CC=CN2CCS(=O)(=O)N=C12 | 0 | - | - | 0 | - | -
CCN1CCc2c(sc(NC(=O)c3ccc(S(=O)(=O)N(C)CC4CCCO4)cc3)c2C(N)=O)C1 (centres undefined) | 0 | 0 | 0 | 0 | 69 | -38
CCOC(=O)N1CCN(C(=O)COC(=O)C2CCN(S(=O)(=O)c3c(Cl)cccc3Cl)CC2)CC1 | 0 | 0 | 0 | 0 | - | -
Cc1ccc(C(c2nnnn2C2CCCCC2)N(C)C2CCCCC2)cc1 (centres undefined) | 0 | 0 | 0 | - | 0 | 0
CC1CC(C)CN(S(=O)(=O)c2ccc(C(=O)N(c3ccccn3)C3CCCCC3)cc2)C1 (centres undefined) | 0 | 0 | 0 | 0 | 20.9 | 0
CCOC(=O)c1[nH]c(C)c(C(=O)OCC(=O)NCc2ccc(OC)c(OC)c2)c1C | 0 | - | - | 0 | - | -
Cc1c(CCOC(=O)CC23CC4CC(CC(C4)C2)C3)sc[n+]1CC(=O)c1ccccc1 | 0 | 0 | 0 | 0 | 45 | 0
COc1ccc(CN(C)C(=O)c2ccccc2Sc2ccccc2C#N)cc1OC | 0 | 0 | 0 | 0 | - | -
CCCc1ccc(C(=O)NNc2ccccc2F)cc1 | 0 | 0 | 0 | 0 | - | -
CCCc1cc(=O)oc2c(C)c(OCC(=O)NCCCN3CCOCC3)ccc12 | 0 | 0 | 0 | - | - | -
CCN1CCN(c2cc3c(cc2F)c(=O)c(C(=O)O)cn3C2CC2)CC1 | 0 | 8.7 | 0 | 0 | 54 | -58
NC(=O)CSc1nnc(-c2ccc(O)cc2)n1Cc1ccco1 | 0 | 0 | 0 | 0 | - | -
CC(C)(C)c1ccc(C(=O)N2CCC(=O)N(C(COCc3ccccc3)Cc3ccccc3)CC2)cc1 (centres undefined) | 0 | 0 | 0 | - | 0 | 0
COc1cc2nc(N3CCN(C(=O)C4COc5ccccc5O4)CC3)nc(N)c2cc1OC (centres undefined) | 0 | 0 | 0 | 0 | - | -
SMILES | MIN6 prolif | CHT allo act | CHT inh | TAG inh | CHT activ conf | HEK293 MP dye
CN(C)CCNc1nc2c(c(=O)[nH]c(=O)n2C)n1CC(O)COc1ccc(Cl)cc1 (centres undefined) | 0 | 0 | 0 | - | - | -
COc1ccccc1CN(C(=O)Cc1cccs1)C(C(=O)NC1CCCC1)c1ccncc1 (centres undefined) | 0 | 0 | 0 | - | 0 | 0
COc1ccc(/C=N/Nc2ccccn2)cc1O | 0 | 0 | 0 | 0 | 35.1 | -47.9
CC(C)CN1CCC(=O)N([C@H](CSc2ccccc2)Cc2ccccc2)CC1 | 0 | 13 | 0 | 0 | 42 | 0
Cc1onc(-c2ccccc2)c1C(=O)Nc1ccccc1N1CCOCC1 | 0 | 0 | 0 | 0 | - | -
Nc1c(C(=O)NCCN2CCOCC2)c2nc3ccccc3nc2n1-c1ccc2c(c1)OCO2 | 0 | 0 | 0 | - | - | -
O=C(Nc1ccncc1)Nc1ccccc1Cl | 0 | 0 | 0 | 0 | - | -
Cc1nc(NCCCn2ccnc2)c2ccccc2n1 | 0 | 0 | 0 | - | 46 | -65
COc1ccc(CCNC(=O)c2c(N)no[n+]2[O-])cc1OC | 0 | 0 | 0 | 0 | - | -
CN=Cc1c(NC)nc2c(C)cccn2c1=O | 0 | 9.3 | 0 | - | 43 | -27
CCCn1c(=O)c2ccccc2n2c(SCc3nc4ccccc4s3)nnc12 | 0 | 0 | 0 | - | - | -
COc1ccc(-n2cc(CNCCCN3CCCC3=O)c(-c3ccccc3Cl)n2)cc1 | 0 | 6.3 | 0 | 0 | 19 | 0
COc1ccc(C(=O)N2CCC(n3c(C)nc4cc(F)ccc43)CC2)cc1 | 0 | 0 | 0 | 0 | - | -
CC1CCCCN1CCNC(=O)c1cc2c(=O)n(C)c3ccccc3c2n1C (centres undefined) | 0 | 0 | 0 | 0 | 29.7 | -20.8
COc1ccc(CC(=O)OCC(=O)NCc2ccco2)cc1 | 0 | 7 | 0 | 0 | 0 | 0
CCn1ncc(Br)c1C(=O)Nc1c(C)nn(Cc2c(F)c(F)c(F)c(F)c2F)c1C | 0 | 0 | 0 | 0 | - | -
COc1ccccc1-n1c(C)cc(/C=C2/C(=N)N3C(=NC2=O)SN=C3S(C)(=O)=O)c1C | 0 | 0 | 0 | 0 | - | -
CCOC(=O)c1sc2nccc(OC)c2c1N=CN(C)C | 0 | 6.6 | 0 | - | 63 | -35
Oc1ccc(-c2nc3cnccn3c2Nc2ccc3c(c2)OCCO3)cc1 | 0 | 8.28 | 0 | 0 | 0 | 0
N=c1c(C(=O)NCCc2ccccc2)cc2c(=O)n3ccccc3nc2n1CC1CCCO1 (centres undefined) | 0 | 0 | 0 | - | - | -
O=c1c(Br)c(N2CCCC2)cnn1-c1ccccc1 | 0 | 0 | 0 | - | - | -
CCN(CC)C(=O)c1sc(NC(=O)C(Sc2ccccc2)c2ccccc2)c(C(=O)OC(C)C)c1C (centres undefined) | 0 | 0 | 0 | 0 | - | -
COc1ccc(-c2nc(CN3CCC(C(=O)N4CCc5ccccc54)CC3)c(C)o2)cc1OC | 0 | 0 | 0 | 0 | 39 | -38
Cn1c(=O)c2c(nc(CN3CCN(c4cccc(Cl)c4)CC3)n2CCc2ccccc2)n(C)c1=O | 0 | 9.31 | 0 | - | 24.4 | 0
COc1ccc(-n2c(O)cnc2Nc2nc(C)cc(C)n2)cc1OC | 0 | 7.2 | 0 | - | 28 | -48
SMILES | MIN6 prolif | CHT allo act | CHT inh | TAG inh | CHT activ conf | HEK293 MP dye
CCOC(=O)C1CCN(Cc2c(O)ccc3ccccc23)CC1 | 0 | 0 | 0 | - | - | -
COc1ccc(C(C)=O)cc1CSc1nncn1C | 0 | 0 | 0 | 0 | - | -
O=C(Nc1cc(C2CC2)nn1-c1ccccc1)c1ccc(F)cc1 | 0 | - | - | 0 | - | -
O=C1/C(=N\S(=O)(=O)c2cccs2)C([n+]2ccc(CCCc3ccccc3)cc2)=C([O-])c2ccccc21 | 0 | 0 | 0 | 0 | - | -
O=C(N/N=C/C=C/c1cccc([N+](=O)[O-])c1)c1ccncc1 | 0 | 7.9 | 0 | 0 | 13 | 0
CCOC(=O)c1c(CSCc2ccccc2)oc2ccc(O)c(CN(C)C)c12 | 0 | 11 | 0 | 0 | 25 | 0
COc1ccc(CNC(=S)Nc2ccc3nc(N4CCN(C)CC4)cc(C)c3c2)cc1 | 0 | 6.3 | 0 | 0 | 32 | -37
Cc1nn(C)c(Oc2cccc(Cl)c2)c1C(=O)Nc1ccc(F)cc1F | 0 | 0 | 0 | 0 | 30 | 0
Oc1ccccc1/C=N/Nc1cc(N2CCCC2)nc(N2CCCC2)n1 | 0 | 0 | 0 | - | - | -

Screening results from PubChem BioAssay.
